From PubChem BioAssay
The source made the active and inactive calls. Unless noted, no rule for the calls is given here.

How the values were obtained:
[1] = anti-His antibody binders, primary screen, artefact control for SMM control protein annotation, biochemical, small-molecule microarray, 635 nm fluorescence (AID 1128); conditions: anti-His Alexa647 antibody binding, higher = more signal;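 also: score merges feature fluorescence with signal-to-noise for each printed compound spot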
[2] = test system: Human papillomavirus type 1a E7 protein (residues 1-88); assay: HPV1a E7 small-molecule binders, primary screen, biochemical, small-molecule microarray, residues 1-88, 635 nm (AID 1129); conditions: small-molecule microarray binding, fluorescence 635 nm; higher = more signal
[3] = molecular target: Focal adhesion kinase 1 (Homo sapiens) (UniProt Q05397); assay: small-molecule microarray binders of FAK, primary screen, biochemical, 635/667 nm fluorescence, BSA, DTT (AID 1130); conditions: PTK2 binding, 635 nm fluorescence, higher = more signal;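 also: composite of spot emission at 667 nm and signal to noise over triplicate slides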
[4] = test system: Fibrinogen (Alexa647-labelled); assay: fibrinogen binders on compound microarrays, profiling panel, artefact control for SMM control-protein annotation, biochemical, small-molecule microarray, 635/667 nm fluorescence (AID 1131); conditions: fibrinogen-A647 binding fluorescence, higher = more signal;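 also: z-score merges 667 nm fluorescence with per-spot signal-to-noise over triplicate slides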
[5] = molecular target: Follistatin (Homo sapiens) (UniProt P19883); assay: follistatin binders on small-molecule microarrays, primary screen, biochemical, small-molecule microarray, 635/667 nm fluorescence (AID 1132); conditions: FST binding, 635 nm fluorescence, higher = more signal
[6] = molecular target: Fibroblast growth factor 2 (Homo sapiens) (UniProt P09038); assay: FGF2 binders on small-molecule microarrays, primary screen, biochemical, small-molecule microarray, 635/667 nm fluorescence (AID 1133); conditions: small-molecule microarray binding, FGF2, fluorescence 635/667; higher = more signal
[7] = mitochondrial membrane potential change in A549 cells, profiling panel, cell-based, JC-1 fluorescence, basal, 24 h, 100 nL (AID 1138); conditions: higher = more signal;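 also: A549 lung adenocarcinoma cells under basal conditions with no added stimulus; test concentration not given here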
Lefty1 = Lefty1 binders on small-molecule microarrays, primary screen, biochemical, small-molecule microarray, 635/667 nm fluorescence (AID 1139); conditions: small-molecule microarray binding, fluorescence 635/667; higher = more signal
[8] = test system: wheat germ agglutinin (Triticum aestivum), Alexa647-labelled; assay: wheat germ agglutinin binders on compound microarrays, profiling panel, artefact control for SMM control-protein annotation, biochemical, small-molecule microarray, 635/667 nm fluorescence (AID 1140); conditions: WGA-A647 binding, 635 nm fluorescence, higher = more signal;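 also: score merges 667 nm feature emission with signal to noise over triplicate slides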
[9] = molecular target: Luciferin 4-monooxygenase (Photinus pyralis) (UniProt P08659); assay: firefly luciferase enzyme inhibitors, primary screen, biochemical, luminescence, purified enzyme, 2006 set (AID 1141); conditions: SteadyGlo luminescence, 30 min, higher = more signal, called active from +8 up or from −8 down;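 also: cell-free assay with purified firefly luciferase at 100 ng per well in PBS; test concentration not given here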
[10] = test system: Wnt5a (protein binding on small-molecule microarray); assay: Wnt5a binders on small-molecule microarray, primary screen, biophysical, 635/667 nm fluorescence (AID 1142); conditions: 635 nm fluorescence, higher = more signal;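 also: fluorescence read at 667 nm with signal to noise per printed feature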
[11] = cell viability in Huh7 cells, primary screen, cytotoxicity control for HCV replication inhibitor project, CellTiter-Glo luminescence, basal, 48 h (AID 1143); conditions: Huh7 HCV replicon, higher = more signal, called active from +8 up or from −8 down;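 also: Huh7 hepatoma cells carrying a hepatitis C replication reporter with no stimulus; test concentration not given here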
[12] = P. aeruginosa biofilm formation inhibitors, primary screen, PAO1 strain, BacTiter-Glo luminescence, LB-PBS (AID 1144); conditions: 12 h, higher = more signal
[13] = CREB reporter modulators without forskolin, primary screen, cell-based, PC12, CRE-LacZ reporter, unstimulated (AID 1145); conditions: no forskolin, luminescence, 4.5 h, higher = more signal, called active from +8 up or from −8 down
[14] = CREB reporter modulators under forskolin, primary screen, cell-based, PC12, CRE-LacZ reporter, forskolin-stimulated (AID 1146); conditions: luminescence, 4.5 h, higher = more signal, called active from +8 up or from −8 down;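 also: PC12 cells with 6xCRE LacZ reporter stimulated by forskolin 10 µM; beta-galactosidase reporter signal reflecting CREB driven transcription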
[15] = molecular target: Streptavidin (Streptomyces avidinii) (UniProt P22629); assay: streptavidin binders on small-molecule microarray, primary screen, artefact control for SMM compound annotation, biophysical, 635/667 nm fluorescence (AID 1147); conditions: streptavidin binding, higher = more signal;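 also: signal reflects streptavidin binding to arrayed compounds as a control protein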
[16] = small-molecule binders of probe aInhba, primary screen, biochemical, small-molecule microarray, 635/667 nm fluorescence (AID 1148); conditions: higher = more signal;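 also: score merges 667nm spot fluorescence with signal-to-noise for antibody binding to printed compounds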
Torsin-1A (Homo sapiens) [17] = molecular target: Torsin-1A (Homo sapiens) (UniProt O14656); assay: torsin A binders from cell lysate, primary screen, small-molecule microarray, wild-type, 635/667 nm (AID 1149); conditions: COS7 hTOR1A-WT lysate, 635 nm fluorescence, higher = more signal
Torsin-1A (Homo sapiens) [18] = molecular target: Torsin-1A (Homo sapiens) (UniProt O14656); assay: small-molecule binders of mutant TOR1A in lysate, primary screen, cell lysate, small-molecule microarray, COS7 lysate, 635/667 nm fluorescence (AID 1150); conditions: COS7 hTOR1A mutant lysate, 635 nm fluorescence, higher = more signal;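 also: score pools 667 nm emission and signal to noise measuring lysate protein binding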
[19] = test system: Sonic hedgehog protein (Shh); assay: small-molecule binders of Shh protein, primary screen, biochemical, small-molecule microarray, 635/667 nm fluorescence (AID 1151); conditions: small-molecule microarray binding, 635 nm fluorescence; higher = more signal;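 also: Shh protein binding to compounds spotted on small-molecule microarray slides; score combines spot fluorescence intensity with signal-to-noise across triplicate slides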

Sequence of Streptavidin (Streptomyces avidinii) (P22629 whole entry, looked up): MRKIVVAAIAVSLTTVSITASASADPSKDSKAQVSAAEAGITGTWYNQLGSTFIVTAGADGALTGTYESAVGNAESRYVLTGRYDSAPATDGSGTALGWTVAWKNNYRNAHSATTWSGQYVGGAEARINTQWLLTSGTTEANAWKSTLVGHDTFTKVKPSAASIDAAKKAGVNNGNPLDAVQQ
Sequence of Focal adhesion kinase 1 (Homo sapiens) (Q05397 whole entry, looked up): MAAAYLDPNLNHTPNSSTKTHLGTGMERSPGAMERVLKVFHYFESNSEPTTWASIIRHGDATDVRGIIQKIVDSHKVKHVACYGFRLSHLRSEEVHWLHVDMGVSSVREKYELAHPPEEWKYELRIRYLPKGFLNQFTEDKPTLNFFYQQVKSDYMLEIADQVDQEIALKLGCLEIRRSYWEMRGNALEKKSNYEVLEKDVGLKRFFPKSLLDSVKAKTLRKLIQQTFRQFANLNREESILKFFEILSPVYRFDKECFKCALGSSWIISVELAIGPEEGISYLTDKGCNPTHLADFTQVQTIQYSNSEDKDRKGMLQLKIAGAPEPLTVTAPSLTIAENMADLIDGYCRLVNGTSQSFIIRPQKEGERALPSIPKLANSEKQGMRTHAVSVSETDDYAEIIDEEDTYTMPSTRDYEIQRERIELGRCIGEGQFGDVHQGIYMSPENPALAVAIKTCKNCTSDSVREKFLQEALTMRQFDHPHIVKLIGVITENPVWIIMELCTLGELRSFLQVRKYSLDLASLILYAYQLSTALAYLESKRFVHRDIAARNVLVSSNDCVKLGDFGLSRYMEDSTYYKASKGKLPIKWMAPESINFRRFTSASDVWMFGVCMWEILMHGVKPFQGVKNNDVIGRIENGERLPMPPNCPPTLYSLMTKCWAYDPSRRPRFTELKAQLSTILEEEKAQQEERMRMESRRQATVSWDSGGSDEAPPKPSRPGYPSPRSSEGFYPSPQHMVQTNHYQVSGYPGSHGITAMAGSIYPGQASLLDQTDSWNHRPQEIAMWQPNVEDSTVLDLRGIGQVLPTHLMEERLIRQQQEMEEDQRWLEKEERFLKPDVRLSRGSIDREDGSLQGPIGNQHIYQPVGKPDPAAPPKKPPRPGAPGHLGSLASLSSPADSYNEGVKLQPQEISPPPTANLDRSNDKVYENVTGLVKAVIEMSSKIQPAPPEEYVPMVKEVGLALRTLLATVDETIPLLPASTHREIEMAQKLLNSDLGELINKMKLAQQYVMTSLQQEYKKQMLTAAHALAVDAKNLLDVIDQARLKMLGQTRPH
Sequence of Fibroblast growth factor 2 (Homo sapiens) (P09038 whole entry, looked up): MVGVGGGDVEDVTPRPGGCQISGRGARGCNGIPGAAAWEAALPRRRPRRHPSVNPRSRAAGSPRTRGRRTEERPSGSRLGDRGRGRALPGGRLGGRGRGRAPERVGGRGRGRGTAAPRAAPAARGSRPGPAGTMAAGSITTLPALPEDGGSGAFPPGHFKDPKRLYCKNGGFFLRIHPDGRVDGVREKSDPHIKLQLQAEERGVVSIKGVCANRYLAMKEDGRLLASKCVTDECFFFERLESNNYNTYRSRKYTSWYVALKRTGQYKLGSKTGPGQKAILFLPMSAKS
Sequence of Torsin-1A (Homo sapiens) (O14656 whole entry, looked up): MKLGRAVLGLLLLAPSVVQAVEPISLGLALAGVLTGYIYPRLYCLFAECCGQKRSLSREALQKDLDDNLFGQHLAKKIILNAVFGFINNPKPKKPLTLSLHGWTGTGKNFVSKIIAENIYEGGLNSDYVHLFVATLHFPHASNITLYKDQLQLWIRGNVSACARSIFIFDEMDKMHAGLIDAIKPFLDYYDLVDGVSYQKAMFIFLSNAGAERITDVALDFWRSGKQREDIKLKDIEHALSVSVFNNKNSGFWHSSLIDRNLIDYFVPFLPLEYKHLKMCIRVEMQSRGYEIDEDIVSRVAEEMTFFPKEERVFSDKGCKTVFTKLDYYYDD
Sequence of Luciferin 4-monooxygenase (Photinus pyralis) (P08659 whole entry, looked up): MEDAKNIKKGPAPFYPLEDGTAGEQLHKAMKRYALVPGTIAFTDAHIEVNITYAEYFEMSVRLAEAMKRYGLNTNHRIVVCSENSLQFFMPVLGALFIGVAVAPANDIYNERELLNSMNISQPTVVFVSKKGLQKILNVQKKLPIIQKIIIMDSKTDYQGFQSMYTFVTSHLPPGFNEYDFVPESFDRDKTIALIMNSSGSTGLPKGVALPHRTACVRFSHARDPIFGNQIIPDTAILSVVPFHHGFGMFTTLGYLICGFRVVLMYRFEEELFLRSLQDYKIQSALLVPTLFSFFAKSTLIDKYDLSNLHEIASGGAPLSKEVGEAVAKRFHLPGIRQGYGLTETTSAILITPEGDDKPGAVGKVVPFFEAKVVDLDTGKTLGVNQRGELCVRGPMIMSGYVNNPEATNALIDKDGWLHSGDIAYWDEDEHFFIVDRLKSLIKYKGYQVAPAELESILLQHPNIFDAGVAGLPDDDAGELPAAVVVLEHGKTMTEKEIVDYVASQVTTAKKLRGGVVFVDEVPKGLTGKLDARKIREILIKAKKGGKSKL
Sequence of Follistatin (Homo sapiens) (P19883 whole entry, looked up): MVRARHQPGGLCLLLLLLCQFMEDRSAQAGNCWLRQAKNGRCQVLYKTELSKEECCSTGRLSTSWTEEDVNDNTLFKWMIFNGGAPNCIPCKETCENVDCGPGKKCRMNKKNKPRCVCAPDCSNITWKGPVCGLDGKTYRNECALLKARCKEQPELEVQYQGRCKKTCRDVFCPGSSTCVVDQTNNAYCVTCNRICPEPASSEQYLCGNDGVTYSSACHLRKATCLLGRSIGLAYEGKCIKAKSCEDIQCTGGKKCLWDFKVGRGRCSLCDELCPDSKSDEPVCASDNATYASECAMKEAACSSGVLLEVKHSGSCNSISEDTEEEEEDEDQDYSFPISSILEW

Row | SMILES | composite z-score [1] | composite z-score [2] | composite z-score [3] | composite z-score [4] | composite z-score [5] | composite z-score [6] | z-score [7] | composite z-score (Lefty1) | composite z-score [8] | z-score [9] | composite z-score [10] | z-score [11] | z-score [12] | z-score [13] | z-score [14] | composite z-score [15] | composite z-score [16] | composite z-score (Torsin-1A (Homo sapiens) [17]) | composite z-score (Torsin-1A (Homo sapiens) [18]) | composite z-score [19]
1 | COCC1=C2[C@@H](CCc3ccccc3)OB(O)C[C@@H]2[C@@H]2C(=O)C=CC(=O)[C@@H]2C1 | 1.39 | 0.736 | 0.238 | 0.0217 | 0.648 | 0.519 | -1.23 | 0.654 | 0.982 | -3.14 (inactive) | 0.0021 | -1.9 (inactive) | 0.353 (inactive) | 19.2 (active) | 22.8 (active) | 0.55 | 0.0212 | 0.246 | 0.292 | 0.963
2 | C=CCC(OC(C)=O)[C@@H]1[C@@H](N(Cc2cc3ccccc3o2)C(=O)c2ccc(-c3ccccc3)cc2)c2cc(OCCCO)ccc2N1C(=O)c1ccc2ccccc2c1 (stereo not given in full) | 0.0895 | 0.0833 | -0.394 | 0.394 | 0.874 | -0.198 | 1.26 | 0.795 | 0.196 | -0.455 (inactive) | -0.0582 | -0.282 (inactive) | 0.2 (inactive) | 1.22 (inactive) | 0.655 (inactive) | 0.0798 | -0.143 | 0.0664 | -0.0892 | 1.12
3 | C=CCOC(=O)[C@H]1[C@@H]2C(=O)O[C@@H](c3ccccc3)[C@@H](c3ccccc3)N2[C@@H](c2ccc(OCCOC(=O)[C@@H]3C[C@@H]4C(=O)N[C@@H](CCCCN(C)C)C(=O)N4[C@@H]3c3ccc(O)cc3)cc2)[C@]12C(=O)Nc1ccccc12 | 1.57 | 1.14 | 0.0515 | 0.503 | 1.38 | 1.48 | -1.49 | 1.54 | 0.382 | -3.27 (inactive) | 0.261 | -0.0273 (inactive) | 0.283 (inactive) | 0.411 (inactive) | 0.739 (inactive) | -0.245 | -0.0468 | 0.756 | 0.73 | 1.96
4 | O=C1C=C(c2ccccc2)C(=O)c2ccc([C@H]3Oc4ccccc4S(=O)(=O)N4CCC[C@@H]34)cc21 | -0.398 | -0.315 | -0.29 | -0.506 | 0.428 | -0.0096 | -1.69 | 0.203 | -0.0704 | -2.04 (inactive) | 0.34 | -6.42 (inactive) | 0.016 (inactive) | 9.47 (active) | 33 (active) | -0.309 | -0.258 | 0.0359 | 1.97 | 0.222
5 | COC(=O)c1c2oc(c1C(=O)OC)C(=O)N(C)Cc1cn(nn1)C[C@H](Cc1ccccc1)NC(=O)N[C@H](CO)CC2 | -0.0688 | -1.52 | -0.27 | -1.15 | -0.0414 | -0.438 | -0.209 | 0.244 | -0.272 | 0.247 (inactive) | -0.334 | 0.336 (inactive) | 0.553 (inactive) | 0.148 (inactive) | -0.324 (inactive) | -0.403 | -0.0576 | -0.794 | -0.641 | 0.624
6 | [N-]=[N+]=Nc1ccccc1C[C@]1(C(=O)N2CCOCC2)N=C(c2ccc(OCCCO)cc2)O[C@H]1c1ccccc1 | 2.06 | 1.21 | 0.3 | 0.905 | 1.42 | 1.81 | 2.81 | 0.435 | 1.2 | -2.31 (inactive) | 1.01 | -3.57 (inactive) | 0.567 (inactive) | 0.204 (inactive) | -0.0807 (inactive) | 0.65 | -0.0279 | 1.14 | 0.272 | 0.276
7 | COc1ccc(CCNC(=O)[C@@]2(Sc3ccc(C)cc3)CC(=O)N(C3Cc4ccccc4C3)[C@@H]2c2ccc(CO)cc2)cc1 | 1.27 | 1.21 | 1.54 | 0.434 | 1.65 | 2.16 | 0.927 | 1.44 | 0.437 | 0.529 (inactive) | 1.56 | -5.12 (inactive) | -0.926 (inactive) | -0.698 (inactive) | -0.0678 (inactive) | 1.03 | 0.507 | 0.285 | 0.811 | 2.07
8 | C=CCOC(=O)[C@H]1[C@@H]2C(=O)O[C@@H](c3ccccc3)[C@@H](c3ccccc3)N2[C@@H](c2ccc(OCCOC(=O)[C@@H]3C[C@@H]4C(=O)N[C@@H](CCCCNC(C)=O)C(=O)N4[C@@H]3c3ccc(O)cc3)cc2)[C@]12C(=O)Nc1ccc(I)cc12 | 1.66 | 1.21 | 0.736 | 0.468 | 1.32 | 1.49 | -1.38 | 0.752 | 0.0621 | -0.875 (inactive) | 0.804 | -0.257 (inactive) | 0.272 (inactive) | 0.143 (inactive) | 0.236 (inactive) | -0.139 | 0.225 | 1.25 | 1.15 | 2.21
9 | CC[C@H]1C2=C3C(CC[C@H]4C(OCc5ccc(F)cc5C(F)(F)F)OC[C@](C)([C@@H]34)N(C(=O)OC(C)(C)C)C2)C(COC)C1COC (stereo not given in full) | -0.0372 | 0.0144 | -0.093 | -0.0416 | -0.0566 | -0.758 | 0.767 | -0.477 | 0.225 | 0.303 (inactive) | -0.173 | 0.0724 (inactive) | 1.02 (inactive) | -0.379 (inactive) | 1.01 (inactive) | -0.214 | 0.029 | -0.0927 | -0.0476 | -1.3
10 | C=C(COC)/C(=C/C[C@H](OC(C)=O)c1ccc(OCCO)cc1)c1cc(C(=O)OC)ccc1OC | 0.544 | 1.07 | 0.514 | 0.436 | 1.35 | 1.67 | 2.8 | 1.66 | 0.395 | -1.71 (inactive) | 0.39 | -0.519 (inactive) | -0.339 (inactive) | 13.8 (active) | 0.696 (inactive) | -0.313 | 0.0566 | 2.01 | 0.524 | 1.92
